Source: PubChem BioAssay (NCI)
Where “and” joins values, the source holds several entries; their conditions need not be identical. Equal values may be shown once. Compounds without any hit were thinned out: in the full panel of roughly 83,000, 20% have a hit.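 Compound tested at a single concentration for 48 hours in 96-well plates; a percent growth value below 10 was scored as active.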 A number with no mark means an inactive call. Calls of active or inactive are those of the source.

System: NCI-H322M lung
Assay: NCI-60 one-dose screen, 48 h (100 = growth as untreated, 0 = no growth, -100 = all killed)
Conditions: 10 µM
Method: Growth inhibition of the NCI-H322M human Non-Small Cell Lung tumor cell line is measured as a screen for anti-cancer activity. Cells are grown in 96 well plates and exposed to the test compound for 48 hours. Compounds are tested at a single concentration, which is 10^-5 M for most compounds. The reported endpoint is percent growth (GI% or GIPRCNT), where numbers from 0 - 100% represent growth inhibition, and numbers from -100% - 0 represent cell death. For example, a value of 40 represents 60% growth inhibition. A value of 0 means no net growth occurred over the course of the experiment. A value of -40 indicates 40% of cells at the beginning of the experiment died by the end of the experiment. A value of -100 means all cells are dead at the end of the experiment.
NCI-60 Human Tumor Cell Lines Screen was performed using the standard one-dose NCI protocol, which is described in more detail at https://dtp.cancer.gov/discovery_development/nci-60/default.htm.
Compounds with GIPRCNT values below 10 were considered active. Activity score was based on GIPRCNT using the following formula: […]
Score is 0 for GIPRCNT values of 100 or above, 50 for GIPRCNT values of 0, and 100 for GIPRCNT values of -100.

SMILES | growth [%]
S=C(SSC(=S)N1CCCCC1)N1CCCCC1 | 102

Same assay, conditions: 10 µM unless noted

SMILES | growth
C[C@H]1CCC/C=C/[C@@H]2C[C@H](O)C[C@H]2[C@H](O)/C=C/C(=O)O1 | 5.77% (active)
CC[C@@]1(O)C[C@H](OC2CC(N(C)C)C(O)C(C)O2)c2c(O)c3c(c(O)c2[C@H]1OC1CC(N(C)C)C(O)C(C)O1)C(=O)c1cccc(O)c1C3=O (stereo not given in full) | -31.5% (active)
Oc1cc[c]([Hg][Cl])cc1 | 93.4%
C[C@]12CC[C@H](O)CC1=CC[C@@H]1[C@@H]2CC[C@]2(C)C(=O)CC[C@@H]12 | 91%
CCC(=O)OC1CCn2c1nc1c2C(=O)C(C)=C(N2CC2)C1=O (stereo not given) | -5.88% (active)
Cc1c(N)nc([C@H](CC(N)=O)NC[C@H](N)C(N)=O)nc1C(=O)N[C@H](C(=O)N[C@H](C)[C@@H](O)[C@H](C)C(=O)N[C@H](C(=O)NCCc1nc(-c2nc(C(=O)NCCC[S+](C)C)cs2)cs1)[C@@H](C)O)C(OC1OC(CO)C(O)C(O)C1OC1OC(CO)C(O)C(OC(N)=O)C1O)c1cnc[nH]1 (stereo not given in full) | 97.1% [2.5 µM]
Cc1ccc(C(=O)OC(C(=O)O)C(OC(=O)c2ccc(C)cc2)C(=O)O)cc1 (stereo not given) (tested in a mixture with another compound) | 83.2%
CC[C@](O)(C(=O)O)c1cc2n(c(=O)c1CO)Cc1cc3ccccc3nc1-2 | -5.59% (active)
COc1ccc(OC)c(/C=C/[N+](=O)[O-])c1 | 69.6%
COC1CC(CC2CCC(C)C(C(C)C(=O)O)O2)OC2(OC(C)(C3CCC(C)(C4OC(C5OC(O)(CO)C(C)CC5C)CC4C)O3)CC2C)C1C (stereo not given) | 9.36% (active)
Oc1cccc2cccnc12 | 104% and 111% and 95.5%
CCOC(=O)C(NC(=O)C(Cc1ccc(N(CCCl)CCCl)cc1)NC(C)=O)C(C)C (stereo not given) | 95.4%
COC1=C(C)C(=O)C2=C(C1=O)C(CO)N1C(C#N)C3CC4C(C1C2N1CCOC41)N3C (stereo not given) | -23.7% (active)
CCCCCCCCCCCC1CCCC(C)N1 (stereo not given) | 127%
CCC1(O)CC(OC2CC(N(C)C)C(OC3CC4OC5CC(=O)C(C)OC5OC4C(C)O3)C(C)O2)c2c(cc3c(c2O)C(=O)c2c(O)ccc(O)c2C3=O)C1C(=O)OC (stereo not given) | -32.4% (active)
NCCc1ccc(OCc2ccccc2)c(OCc2ccccc2)c1 | 85.4%
CC1=C2C(=O)[C@H]3[C@@H](CC=C4C[C@@H](O)CC[C@@]43C)[C@@H]2CC[C@]12O[C@@H]1C[C@H](C)CN[C@H]1[C@H]2C | 86.4%
CC[C@@]1(O)C(=O)OCc2c1cc1n(c2=O)Cc2cc3ccccc3nc2-1 | -19.4% (active)
CC(=O)O[C@H]1C[C@@H]2OC3C=C(C)CCC3(C)[C@@]1(C)[C@@]21CO1 (stereo not given in full) | -19.5% (active)
COc1ccccc1/C=C(/C)[N+](=O)[O-] | 92.7% and 92.2%
CC1=C(CO)C2=C(C)C3(CC3)[C@@](C)(O)C(=O)C2=C1 | -24.9% (active)
Cc1cc(N=Nc2ccccc2C)ccc1N | 89.2%
CO[C@H](/C(C)=C/C=C/C(C)=C/c1coc(C)n1)[C@H](C)[C@H]1C[C@@H](O)[C@@]2(C)O[C@H]2/C=C/[C@@H](C)[C@@H]2C[C@@H](CC(=O)O2)C[C@H]2O[C@@H]2C(=O)O1 | 42.9%
COc1cccc2c1cc([N+](=O)[O-])c1c(C(=O)O)cc3c(c12)OCO3 | 50.4% and 99%
CN1CCN(c2ccc([N+](=O)[O-])c3no[n+]([O-])c23)CC1 | -24.2% (active)
CC[n+]1c(-c2ccccc2)c2cc(N)ccc2c2ccc(N)cc21 | 25.9%
CC[C@@]1(O)C[C@H](OC2CC(N(C)C)C(OC3CC(O)C(OC4CCC(=O)C(C)O4)C(C)O3)C(C)O2)c2c(cc3c(c2O)C(=O)c2c(O)ccc(O)c2C3=O)[C@H]1C(=O)OC (stereo not given in full) | -17.8% (active)
O=C1c2ccccc2C(=O)C(Cl)C1Cl (stereo not given) | 96.1%

Same assay, conditions: 100 µM

SMILES | growth [%]
S=C(SSC(=S)N1CCCCC1)N1CCCCC1 | 32
